Sampled rows, rich in hits. Any-hit rate of the full collection: about 8.3%.
Gal4-VP16 FLuc: inhibits Gal4-VP16 luciferase reporter, ROR gamma counter-screen; Drosophila S2 Gal4-VP16 UAS-luciferase, luminescence, 20 h; Potency, µM (titrated, usually from 53.6 µM), hits mostly inhibitors; hit rate 3.5% among 310,000;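 also: Gal4-VP16 expression switched on by copper sulfate through the metallothionein promoter; nearly all actives have a fitted effect of over 50% in size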
SW480 rerep: induces DNA re-replication in SW480 colon adenocarcinoma cells. SW480 DNA re-replication, Hoechst DNA content imaging, 48 h. Potency, µM (top dose mostly 46.1 µM), hits mostly activators. hit rate 1.8% among 340,000. AID 624297; also: nearly all actives have a fitted effect of over 55% in size
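Readout is total intensity of Hoechst-stained nuclei, excited at 405 nm and collected at 500-530 nm. Compound treatment lasted 48 hr at 37 C in 5% CO2 before staining.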
RORg inh: ROR gamma (mouse) transcription inhibition. Drosophila S2 Gal4-RORgamma UAS-luciferase reporter, 20 h. Potency, µM (titrated, usually from 53.6 µM), most hits filed as inhibitors. hit rate 5.4% among 310,000. AID 2551; also: nearly all actives have a fitted effect of over 60% in size
Target sequence (P51450 whole entry, looked up, the tested form may be a part): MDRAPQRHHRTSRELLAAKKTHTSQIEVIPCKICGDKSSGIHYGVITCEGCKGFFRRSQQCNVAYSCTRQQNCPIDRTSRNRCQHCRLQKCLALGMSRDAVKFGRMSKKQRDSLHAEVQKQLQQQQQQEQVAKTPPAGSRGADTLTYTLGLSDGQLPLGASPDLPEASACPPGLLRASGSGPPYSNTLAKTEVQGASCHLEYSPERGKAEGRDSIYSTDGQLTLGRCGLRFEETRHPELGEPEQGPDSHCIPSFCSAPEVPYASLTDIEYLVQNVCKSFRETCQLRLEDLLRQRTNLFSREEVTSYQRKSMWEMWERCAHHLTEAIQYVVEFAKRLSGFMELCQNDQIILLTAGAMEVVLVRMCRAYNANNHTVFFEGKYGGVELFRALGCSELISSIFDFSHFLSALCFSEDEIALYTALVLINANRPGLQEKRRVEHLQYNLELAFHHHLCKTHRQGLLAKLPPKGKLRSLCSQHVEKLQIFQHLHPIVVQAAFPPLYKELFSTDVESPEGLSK
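Compounds are pin-transferred onto Drosophila Schneider cells expressing a copper-inducible Gal4–ROR gamma transactivation domain fusion. After 1 hr, copper sulfate is added to 700 uM final; luciferase is read 20 hr later.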
Chronic BCR inh: chronic active BCR signaling inhibition; hit rate 0.05% among 340,000; Potency, µM (doses to about 46.1 µM), actives largely listed as inhibitors; ABC-DLBCL IkBa-CBG/CBR reporter, luminescence ratio, 4 h; active = well fitted inhibition curve with a large enough effect in the signal ratio, with a control signal flat, not every such curve was filed as active; inconclusive = small, poorly fitted or top-dose-only effect, or effect the other way, or a change in a side signal; the % refers to the signal ratio
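Cell line TMD8 (human ABC DLBCL), stably expressing tet-inducible CBG68-IkBa fusion and CBR; IMDM/0.5% FBS; cpd up to 46 uM; dox induction, 4 h, 37C/5% CO2; dual luminescence; green/red ratio; MG132 control.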
Giardia killer: Giardia lamblia killing; hit rate 0.15% among 340,000; Giardia lamblia trophozoite viability; activity change, % at 7.66 µM, hits read low; AID 540267; in the data active = activity change below about -80%; inconclusive = between about -30% and that limit;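 also: parasites exposed to compound for two days anaerobically before the ATP read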
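Luminescence from cellular ATP indicates surviving trophozoites (100 cells/well) following 48 hrs anaerobic compound treatment at 37 deg C; signal develops 15-30 min at room temperature.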
MCF10A rerep: induces DNA re-replication in MCF 10a normal breast cells. MCF 10A DNA re-replication, Hoechst nuclear intensity, 48 h. Potency, µM (highest dose often 46.1 µM), most hits filed as activators. hit rate 2.9% among 350,000. AID 624296; also: nearly all actives have a fitted effect of over 50% in size
A number is an active result; n = inactive; u = inconclusive; x = no result given; [ ] = another dose, or the depositor's remark. Unless noted, calls follow the shape of the dose curve; as a rule, active = well fitted curve in the direction sought with a large enough effect; inconclusive = small, poorly fitted or top-dose-only effect, or another doubt; inactive = no such curve, though single readings can be large; an effect the other way counts as inactive or inconclusive.

SMILES | Gal4-VP16 FLuc | SW480 rerep | RORg inh | Chronic BCR inh | Giardia killer | MCF10A rerep
O=C(Nc1cc(OC(=O)C(F)(F)F)c2nonc2c1OC(=O)C(F)(F)F)C(F)(F)F | x | x | x | x | n | x
O=C(O)COc1ccc(Nc2ccccc2)cc1 | n | n | n | u | n | n
O=C(CCN1CCN(c2ccccc2)CC1)N/N=C/c1ccccc1OC(F)F | u | 3.3µM | 11µM | n | n | n
O=C(c1ccc([N+](=O)[O-])o1)N1CCCCCC1 | x | u | x | n | -91 | n
CNC(=S)NNC(=O)COc1ccccc1C | 10µM | u | 7.1µM | n | n | n
Cc1cccc(NC(=S)NCCc2c[nH]c3ccccc23)c1 | 1µM | n | 2.5µM | n | n | n
O=C(/C=C/c1ccccc1)NC(=S)NNC(=O)c1cccnc1 | u | n | 10µM | u | n | n
O=C(Cn1cnc2c(OCc3ccccc3)ncnc21)NCc1ccccc1 | x | 14.6µM | x | n | n | u
CC1OC(O[C@H]2CC[C@]3(C)C4C=C[C@]56OC[C@@]7(CC[C@@H](C)[C@H](C)C75)[C@H](O)C[C@@]6(C)[C@]4(C)CC[C@H]3C2(C)C)C(OC2OC(CO)C(O)C(O)C2OC2OCC(O)C(O)C2O)C(O)C1O (some centres not stated) | n | x | 1.8µM | u | x | x
O=C1C2C3c4ccccc4C(c4ccccc43)[C@@H]2c2nc3ccccc3n21 (some centres not stated) | n | n | 11µM | n | u | n
Cc1ccc(-c2cc(C(=O)N(C)CC(=O)Nc3ccccc3Br)c3ccccc3n2)o1 | x | n | x | n | n | n
CC(=O)N1CCN(c2ccc(NC(=O)c3ccc(Br)o3)cc2Cl)CC1 | n | n | n | n | n | n
CN(C)S(=O)(=O)c1ccc(Cl)c(NC(=O)CSc2nc3c(cc2C#N)C(=O)CCC3)c1 | n | 2.6µM | n | n | n | u
Cc1ccc2c(Br)cc(Br)c(O)c2n1 | 0.71µM | n | 0.25µM | x | x | 19µM
Cc1ccccc1NC(=S)N(CCN1CCOCC1)Cc1ccccc1F | n | n | 14µM | n | n | n
COc1ccc2cc3cc(C(=O)Nc4ccccc4N4CCN(C)CC4)oc3nc2c1 | n | u | n | n | -87 | u
CN(C(=O)CSc1nc(-c2cccs2)nc2ccccc12)C1CCS(=O)(=O)C1 (configuration not stated) | x | n | x | n | n | n
CCOc1ccccc1NC(=O)COC(=O)CN1C(=O)NC(C)(C)C1=O | x | n | x | n | n | n
CCOC(=O)N1CCN(c2nc(-c3ccccc3)c3cc(C)ccc3n2)CC1 | n | u | n | n | n | 4.1µM
Cc1ccc(-c2nnc(N3CCC(C)CC3)c3ccccc23)cc1 | u | u | u | n | n | u
CC1=NN(C(N)=S)C(=O)C1N=Nc1ccc(C)cc1C (configuration not stated) | 1.12µM | x | 0.501µM | n | x | x
Cc1ccc(CSCc2ccc(C(=O)NCCc3ccc(Cl)cc3)o2)cc1 | x | x | x | n | x | x
COc1ccc(C(NC(=O)C(C)C)c2ccc3cccnc3c2O)cc1 (configuration not stated) | 6.3µM | u | 2.2µM | u | n | n
COc1cc(/C=C2\CCC/C(=C\c3ccc(O)c(OC)c3)C2=O)ccc1O | n | u | n | u | n | 4.11µM
COc1ccc(N2CCN(CNC(=O)c3ccccc3)CC2)cc1 | n | n | n | n | n | 0.92µM
SMILES | Gal4-VP16 FLuc | SW480 rerep | RORg inh | Chronic BCR inh | Giardia killer | MCF10A rerep
CCOC(=O)c1[nH]c2ccc(F)cc2c1NC(=O)C(C)N1CCc2cc(OC)c(OC)cc2C1 (configuration not stated) | n | 16µM | n | u | n | 7.3µM
O=C(N/N=C\c1ccc(Cl)s1)C1COc2ccccc2O1 (configuration not stated) | 0.891µM | 16.4µM | 0.631µM | n | n | u
Cc1ccc(NC(=S)NCc2ccc3c(c2)OCO3)cc1C | u | n | 13µM | n | n | n
O=C(NCCCc1nc2ccccc2n1CCOc1ccccc1)C1CCCCC1 | x | x | x | x | n | x
CCOC(=O)CC1=NN(c2ccccc2)C(=O)/C1=C\c1ccc(OC)cc1OC | n | u | n | n | n | 10µM
O=C(Nc1ccc(Cl)cn1)C1CCCN(c2ncnc3c2nc2n3CCCCC2)C1 (configuration not stated) | n | 25.9µM | n | u | n | n
Cc1ccc(S(=O)(=O)N2CCCCC2CCNC(=O)C(=O)NCc2ccco2)cc1 (configuration not stated) | x | u | x | n | n | 9.2µM
O=c1[nH]nc(N2CCOCC2)c(=O)[nH]1 | n | u | n | n | n | u
O=C(Cc1ccccc1F)Nc1ccc(S(=O)(=O)N2CCCCC2)cc1 | n | u | n | n | n | n
O=C(CSc1nnc(-c2ccccc2O)o1)N1CCc2ccccc2C1 | u | u | 10µM | u | n | u
CC(=O)c1ccc(NC(=O)CCNC(=O)c2ccc(Cl)cc2)cc1 | n | n | n | n | n | n
O=C(c1ccco1)N1CCN(C(=O)N2CCOCC2)CC1 | n | 0.16µM | n | n | n | u
Cc1ccccc1NC(=O)OCc1ccccc1 | n | n | n | u | n | n
O=C(Cn1nc(C(F)F)cc1C(F)F)NNC(=S)Nc1ccc([N+](=O)[O-])cc1 | u | n | 10µM | u | n | n
CC1CC(C)CN(CCCNC(=O)CN2C(=O)CSc3ccc(S(=O)(=O)N4CCOCC4)cc32)C1 (configuration not stated) | n | n | n | n | n | n
COc1cccc2c(Cl)c(CCCl)c(C)nc12 | u | n | n | n | n | n
Oc1cccc2c3c(oc12)CCCC3 | x | n | x | x | n | n
O=C(N/N=C/c1ccc(N2CCOCC2)o1)c1cccc([N+](=O)[O-])c1 | n | u | n | u | n | n
O=c1[nH]c(=O)n(-c2ccc(F)cc2)c2c1C(C(F)(F)F)(C(F)(F)F)N=C(c1ccc(F)cc1)N2 | 16µM | u | n | n | n | u
Cc1ccc(-n2ncc3c(NC4CCCCC4)ncnc32)cc1Cl | x | x | x | n | x | x
CC(=O)c1cc(NC(=O)c2ccccc2)c(=O)oc1C | 2.51µM | n | 11.2µM | n | n | u
Cc1nc2ccccc2c(=O)n1/N=C/c1ccc(F)cc1 | n | n | n | n | n | n
CC(=O)N1c2ccc(S(=O)(=O)Nc3ccc(Cl)cc3C)cc2CC1C (configuration not stated) | x | x | x | n | x | x
Cc1cccc(C(=O)O/N=C(\N)Cc2cccc3ccccc23)c1 | 11µM | n | u | n | n | n
CCOc1ccc(N(C)S(=O)(=O)c2ccc(-c3cc(C)no3)s2)cc1 | n | 9.2µM | u | u | n | 4.6µM
O=C(N/N=C/c1ccc(N2CCOCC2)cc1)C1COc2ccccc2O1 (configuration not stated) | n | n | n | n | n | u
CCn1c(C)nc2cc(C(=O)N/N=C(\C)c3ccc(OC)cc3O)ccc21 | 2.8µM | n | 1µM | n | n | n

From PubChem BioAssay
